From PubChem BioAssay
The list is not random: actives were taken first. Their share in the collection is about 28%.
Mac1 fbg enh – enhancers of human CD11b/CD18 binding to fibrinogen; AID 1499; K562 CD11b/CD18 adhesion to fibrinogen, ATPlite luminescence; 93,000 compounds, 0.07% hits; activation, % at 10 µM;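 active means 10 µM primary screen giving 50% or more activity, confirmed by 40% or more on retest at that dose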
CD11b adhes inh – blocks human CD11b/CD18 adhesion to fibrinogen; P05107+P11215; K562 CD11b/CD18 adhesion to fibrinogen, ATPlite luminescence; Mn2+ added to activate the integrin; inhibition, % at 10 µM; 93,000 compounds, 0.54% hits;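 active means primary inhibition of 50% or more at 10 µM, then 40% or more on retest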
CYP2C9 activ – increases human cytochrome P450 2C9 activity; recombinant CYP2C9, luciferin-H conversion, luminescence; hits give high values; factor 1 = untreated enzyme, 0 = blocked; activation factor at 5 µM; 96,000 compounds, 1.4% hits; AID 1024;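 active means activation factor of 2 or more for CYP2C9 at a 5 µM dose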
CYP2C9 inhib – blocks human cytochrome P450 2C9. P11712. 96,000 compounds, 20% hits. inhibition, % at 5 µM. CYP2C9 Supersomes, luciferin-H conversion, luminescence;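 active means blocking of liver enzyme CYP2C9 beyond about 50% at 5 µM, limit read from the data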
CYP2C19 inhib – human CYP2C19 inhibition; P33261; inhibition, % at 5 µM; CYP2C19 Supersomes, luciferin-H EGE luminescence, 30 min; 96,000 compounds, 21% hits;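 active means CYP2C19 inhibition above a set limit at 5 µM in the primary screen, cut at about 50% in these data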
Target sequence (P33261 whole entry, looked up): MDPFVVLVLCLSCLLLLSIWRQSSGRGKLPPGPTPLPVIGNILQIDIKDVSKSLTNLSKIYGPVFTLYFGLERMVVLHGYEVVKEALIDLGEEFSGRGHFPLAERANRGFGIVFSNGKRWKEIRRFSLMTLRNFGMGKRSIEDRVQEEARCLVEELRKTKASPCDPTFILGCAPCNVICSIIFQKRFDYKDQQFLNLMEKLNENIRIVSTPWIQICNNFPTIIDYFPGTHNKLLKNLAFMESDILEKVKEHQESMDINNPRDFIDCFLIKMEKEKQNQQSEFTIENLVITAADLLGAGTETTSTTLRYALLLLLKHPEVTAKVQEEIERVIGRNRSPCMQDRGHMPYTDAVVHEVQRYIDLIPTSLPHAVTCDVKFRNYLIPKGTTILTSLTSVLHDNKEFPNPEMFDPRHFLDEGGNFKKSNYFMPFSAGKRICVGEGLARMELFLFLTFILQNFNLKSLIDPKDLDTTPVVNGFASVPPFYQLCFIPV
CYP2C19 act – increases human CYP2C19 enzyme activity; recombinant CYP2C19, luciferin-H EGE luminescence; hits give high values; 0 = fully inhibited enzyme, 1 = untreated enzyme; activation factor at 5 µM; 96,000 tested, under 10 active; AID 1025; P33261;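 active means activation factor of at least 2 at 5 µM in the primary screen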
A number is an active result; - = inactive; . = no result given.

SMILES	Mac1 fbg enh	CD11b adhes inh	CYP2C9 activ	CYP2C9 inhib	CYP2C19 inhib	CYP2C19 act
O=C(COC(=O)c1cc(-c2cccs2)nn1-c1ccccc1)Nc1ccc(Cl)c([N+](=O)[O-])c1	-	-	.	.	.	.
Cc1cc(NC(=O)Cc2csc(-c3ccccc3)n2)ccc1Br	-	-	.	.	.	.
Cn1c(CCNC(=O)c2ccco2)nc2cc(NS(=O)(=O)c3ccc(Cl)cc3)ccc21	-	-	-	98	89	-
Cc1ccc[n+](-c2[nH]c(=O)sc2/C=N/NC(=O)c2ccccc2[O-])c1	-	-	.	.	.	.
O=C(CCN1C(=O)COc2ccccc21)NCc1ccco1	-	-	-	-	93.7	-
CC(C)OC(=O)c1cccnc1N1CCN(c2ccc(F)cc2)CC1	-	-	-	-	63	-
C[C@H](NC(=O)Nc1ccccc1F)C(=O)O	-	-	-	-	-	-
CCSc1nc2ccc(N3C(=O)C4C5C=CC(C5)C4C3=O)cc2s1 (stereo unspecified)	-	-	.	.	.	.
CCOC(=O)c1c(NC(=O)C2CCN(S(=O)(=O)c3cccs3)CC2)sc(C)c1C	-	-	-	-	-	-
COc1ccc(-n2c(CNC(=O)c3ccc(S(=O)(=O)N4CCCC4)cc3)n[nH]c2=S)cc1	-	-	-	-	-	-
C=CCn1c(COc2ccc(F)cc2)nnc1SCC(=O)N1CC(=O)Nc2ccccc21	-	-	2.1	-	-	-
COc1ccccc1/C=C/C(=O)OCC(=O)Nc1cc(C(F)(F)F)ccc1N1CCOCC1	-	-	.	.	.	.
O=C(Nc1nnc(C2CC2)s1)c1ccc(Cl)c(S(=O)(=O)N2CCc3ccccc3C2)c1	-	-	.	.	.	.
COc1ccccc1C1CN=NC12CCCc1ccccc1C2=O (stereo unspecified)	-	-	-	51.2	71.4	-
Cc1ccc[n+](C(C)C(=O)Nc2ccc(C)c([N+](=O)[O-])c2)c1 (stereo unspecified)	-	-	-	-	-	-
O=C(c1ccco1)N1CCN(c2nnc(-c3ccccc3)c3ccccc23)CC1	-	-	-	-	58.0	-
CC(=O)NCCOc1cccc2cccnc12	-	-	-	-	-	-
O=C(Nc1nnc(C2CC2)s1)c1cccc(S(=O)(=O)N2CC(c3ccccc3)CC2=O)c1 (stereo unspecified)	-	-	-	-	-	-
O=C(NCc1cccs1)C1CCCN(S(=O)(=O)c2ccc(Br)s2)C1 (stereo unspecified)	-	-	-	-	-	-
CCOC(=O)C1CCCN(Cc2cc(Br)ccc2OC)C1 (stereo unspecified)	-	-	-	63.0	78.8	-
CC(C)c1nc(N2CCCC2)c(C#N)c2c1CCCC2	-	-	-	55	54	-
CCN(CC)S(=O)(=O)c1ccc2oc(C(=O)N3CCCCCC3)c(C)c2c1	-	-	-	56.5	-	-
CC(C)CNC(=O)c1ccc(COc2ccc(Cl)cc2Cl)o1	-	-	-	76	-	-
C=CCc1cccc(CNc2nc3ccccc3n2CC)c1O	-	-	2.1	-	-	-
CCS(=O)(=O)N1CCN(C(=O)COc2ccc(-c3ccccc3)cc2)CC1	-	-	-	-	-	-
SMILES	Mac1 fbg enh	CD11b adhes inh	CYP2C9 activ	CYP2C9 inhib	CYP2C19 inhib	CYP2C19 act
CC(=O)N1CCN(C(=O)CSc2nc3c(cnn3-c3ccccc3)c(=O)[nH]2)CC1	-	-	-	-	-	-
O=C(Nc1cccc(-c2nc3ncccc3o2)c1)c1cc2ccccc2o1	-	-	-	89	-	-
CCn1c(SCC(=O)NCCc2ccc(Cl)cc2)nnc1-c1cccs1	-	-	-	81	78	-
Cc1ccc2[nH]c3c(c2c1)CN(C(=O)CN1CC(C)OC(C)C1)CC3 (stereo unspecified)	-	-	-	-	71	-
CS(=O)(=O)N(CC(=O)NCC1CCCO1)Cc1ccc(Cl)cc1 (stereo unspecified)	-	-	-	-	78	-
CCNC(=O)CN(CCc1ccccc1)S(=O)(=O)c1ccc(OC)cc1	-	-	-	88	96	-
CCOc1ccccc1NC(=O)CSc1nnc(-c2ccco2)n1Cc1ccco1	-	-	-	58	86	-
CCN(CC)S(=O)(=O)c1ccc(NC(=O)C2COc3ccccc3O2)cc1 (stereo unspecified)	-	-	-	72.1	-	-
Cc1cc(=O)[nH]c(NN=C(CC(C)C)CC(C)C)n1	-	-	.	.	.	.
Cn1nnc2cc(C(=O)NCc3ccc4c(c3)OCO4)ccc21	-	-	-	-	52.1	-
C=CCc1cccc2cc(NC(C)=O)c(=O)oc12	-	-	2.8	-	-	-
O=C(CCC(=O)NC1CC1)Nc1nnc(C2CCCCC2)s1	-	-	-	-	-	-
CCOC(=O)c1oc2ccccc2c1NC(=O)c1cccc(OC)c1	-	-	-	-	-	-
COC(=O)C(O)(CC(=O)Nc1cccc(SC)c1)C(F)(F)F (stereo unspecified)	-	-	-	-	-	-
COc1ccc(Cn2nnnc2C(c2cccs2)N2CCOCC2)cc1 (stereo unspecified)	-	-	-	56	86	-
Cc1nnc(NC(=O)c2ccncc2)s1	-	-	-	-	-	-
COc1ccc(OCCSc2nnc(-c3ccoc3C)n2C)cc1	-	-	-	72.4	74.2	-
CSc1ncc(Cl)c(C(=O)Nc2nnc(SC/C=C/c3ccccc3)s2)n1	-	-	-	99	80	-
COc1ccc(CNC(=O)CN(Cc2ccccc2)C(=O)c2csnn2)cc1	-	-	-	-	-	-
Cc1ccc(S(=O)(=O)Cn2nnnc2C(c2ccc(F)cc2)N2CCC(C(N)=O)CC2)cc1 (stereo unspecified)	-	-	-	-	-	-
COc1ccc2c(c1)CCc1c(C(=O)Nc3ccc(OC)c(OC)c3)noc1-2	-	-	-	-	-	-
CS(=O)(=O)NCCSc1nnnn1-c1ccccc1	-	-	-	-	52	-
Cc1ccc(NC(=O)c2ccc(CN3CCc4ccccc4C3)cc2)cc1	-	-	-	-	-	-
COc1ccccc1N1CCN(C(=O)c2ccc(Br)s2)CC1	-	-	-	88.6	99.0	-
Cc1cc(C)cc(N(CC(=O)NCC2CCCO2)C(=O)CN2C(=O)COc3ccccc32)c1 (stereo unspecified)	-	-	-	-	-	-
SMILES	Mac1 fbg enh	CD11b adhes inh	CYP2C9 activ	CYP2C9 inhib	CYP2C19 inhib	CYP2C19 act
CNCc1cc2ccc(C)cc2[nH]c1=O	-	-	-	-	-	-
CCC(C(=O)NC1CCCC1)N(Cc1ccco1)C(=O)Cn1nnc(-c2ccc(C)cc2)n1 (stereo unspecified)	-	-	-	72	83	-
O=C(c1ccccc1C(=O)N1CCN(c2ccccc2F)CC1)N1CCN(c2ccccc2F)CC1	-	-	-	89	70	-
CCOC(=O)CC(=O)CSc1nc(C)nc2c1oc1ccccc12	-	-	-	-	-	-
CC(C)CCn1c(SCc2ccc(Cl)cc2)nc2c1c(=O)[nH]c(=O)n2C	-	-	-	78.8	51.4	-
CCOC(=O)C(C)Sc1nc(C2CC2)cc(C(F)(F)F)c1C#N (stereo unspecified)	.	.	-	-	-	-
